Reference: the supplement of paper PMC8975748
Where a name gives a salt, the structure may show the parent alone. ± gives the standard deviation of the averaged measurements.

Assays:
[1] = system: Saccharomyces cerevisiae BY4741 SeMeCo community; test: mean cell size (pixel area) (pixels); higher = larger cells; details: 10 µM; 24 h; SM minimal medium
In short: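 Yeast cells were fixed with paraformaldehyde, imaged by automated confocal microscopy and analysed in Harmony to obtain mean cell pixel area per well. They came from a four-plasmid fluorescent Saccharomyces cerevisiae BY4741 community, each plasmid complementing one auxotrophy and carrying a fluorescent marker. Before imaging, 70 µl of culture at OD600 = 0.3 was incubated for 24 h in SM medium in 384-well plates predosed acoustically with drug (final 10 µM). Values are means of 3 replicates. Same SeMeCo high-content imaging drug screen: Selleck FDA-approved drugs at 10 µM, 24 h in SM medium, 384-well plates, 3 replicates.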

[2] = system: Saccharomyces cerevisiae BY4741 SeMeCo community; test: z-score of prototroph abundance vs DMSO median; higher = larger share of this subpopulation than in DMSO controls; details: 10 µM; 24 h; SM minimal medium; subpopulation (auxotrophy): Prototroph
In short: (§1)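 Four plasmids, each restoring a single auxotrophy and encoding a distinct fluorescent protein, were carried by a Saccharomyces cerevisiae BY4741 community. After overnight growth to OD600 1.0 and dilution to 0.3, 70 µl per well was grown for 24 h in minimal SM medium on 384-well plates acoustically predosed with library drugs at 10 µM final. Following paraformaldehyde fixation, automated confocal microscopy was used, with single-auxotroph fluorescent strains defining thresholds and autofluorescence correction. Subpopulation abundance was then scored as a z-score against the vehicle-well median.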

[3] = system: Saccharomyces cerevisiae BY4741 SeMeCo community; test: z-score of subpopulation abundance vs DMSO median, subpopulation auxotrophic for M; higher = larger share of this subpopulation than in DMSO controls; details: 10 µM; 24 h; SM minimal medium; subpopulation (auxotrophy): M
In short: as §1

[4] = system: Saccharomyces cerevisiae BY4741 SeMeCo community; test: z-score of subpopulation abundance vs DMSO median, subpopulation auxotrophic for L; higher = larger share of this subpopulation than in DMSO controls; details: 10 µM; 24 h; SM minimal medium; subpopulation (auxotrophy): L
In short: as §1

[5] = system: Saccharomyces cerevisiae BY4741 SeMeCo community; test: z-score of subpopulation abundance vs DMSO median, subpopulation auxotrophic for U; higher = larger share of this subpopulation than in DMSO controls; details: 10 µM; 24 h; SM minimal medium; subpopulation (auxotrophy): U
In short: as §1

[6] = system: Saccharomyces cerevisiae BY4741 SeMeCo community; test: z-score of subpopulation abundance vs DMSO median, subpopulation auxotrophic for H; higher = larger share of this subpopulation than in DMSO controls; details: 10 µM; 24 h; SM minimal medium; subpopulation (auxotrophy): H
In short: as §1

[7] = system: Saccharomyces cerevisiae BY4741 SeMeCo community; test: z-score of subpopulation abundance vs DMSO median, subpopulation auxotrophic for LU; higher = larger share of this subpopulation than in DMSO controls; details: 10 µM; 24 h; SM minimal medium; subpopulation (auxotrophy): LU
In short: as §1

[8] = system: Saccharomyces cerevisiae BY4741 SeMeCo community; test: z-score of subpopulation abundance vs DMSO median, subpopulation auxotrophic for LM; higher = larger share of this subpopulation than in DMSO controls; details: 10 µM; 24 h; SM minimal medium; subpopulation (auxotrophy): LM
In short: as §1

[9] = system: Saccharomyces cerevisiae BY4741 SeMeCo community; test: z-score of subpopulation abundance vs DMSO median, subpopulation auxotrophic for HM; higher = larger share of this subpopulation than in DMSO controls; details: 10 µM; 24 h; SM minimal medium; subpopulation (auxotrophy): HM
In short: as §1

[10] = system: Saccharomyces cerevisiae BY4741 SeMeCo community; test: z-score of subpopulation abundance vs DMSO median, subpopulation auxotrophic for HU; higher = larger share of this subpopulation than in DMSO controls; details: 10 µM; 24 h; SM minimal medium; subpopulation (auxotrophy): HU
In short: as §1

[11] = system: Saccharomyces cerevisiae BY4741 SeMeCo community; test: z-score of subpopulation abundance vs DMSO median, subpopulation auxotrophic for UM; higher = larger share of this subpopulation than in DMSO controls; details: 10 µM; 24 h; SM minimal medium; subpopulation (auxotrophy): UM
In short: as §1

[12] = system: Saccharomyces cerevisiae BY4741 SeMeCo community; test: z-score of subpopulation abundance vs DMSO median, subpopulation auxotrophic for HL; higher = larger share of this subpopulation than in DMSO controls; details: 10 µM; 24 h; SM minimal medium; subpopulation (auxotrophy): HL
In short: as §1

[13] = system: Saccharomyces cerevisiae BY4741 SeMeCo community; test: z-score of subpopulation abundance vs DMSO median, subpopulation auxotrophic for HLU; higher = larger share of this subpopulation than in DMSO controls; details: 10 µM; 24 h; SM minimal medium; subpopulation (auxotrophy): HLU
In short: as §1

[14] = system: Saccharomyces cerevisiae BY4741 SeMeCo community; test: z-score of subpopulation abundance vs DMSO median, subpopulation auxotrophic for HLM; higher = larger share of this subpopulation than in DMSO controls; details: 10 µM; 24 h; SM minimal medium; subpopulation (auxotrophy): HLM
In short: as §1

[15] = system: Saccharomyces cerevisiae BY4741 SeMeCo community; test: z-score of subpopulation abundance vs DMSO median, subpopulation auxotrophic for HUM; higher = larger share of this subpopulation than in DMSO controls; details: 10 µM; 24 h; SM minimal medium; subpopulation (auxotrophy): HUM
In short: as §1

[16] = system: Saccharomyces cerevisiae BY4741 SeMeCo community; test: z-score of subpopulation abundance vs DMSO median, subpopulation auxotrophic for LUM; higher = larger share of this subpopulation than in DMSO controls; details: 10 µM; 24 h; SM minimal medium; subpopulation (auxotrophy): LUM
In short: as §1

[17] = system: Saccharomyces cerevisiae BY4741 SeMeCo community; test: z-score of subpopulation abundance vs DMSO median, subpopulation auxotrophic for HLUM; higher = larger share of this subpopulation than in DMSO controls; details: 10 µM; 24 h; SM minimal medium; subpopulation (auxotrophy): HLUM
In short: as §1

| Compound | mean cell size [1] | z-score of prototroph abundance [2] | z-score of subpopulation abundance [3] | z-score of subpopulation abundance [4] | z-score of subpopulation abundance [5] | z-score of subpopulation abundance [6] | z-score of subpopulation abundance [7] | z-score of subpopulation abundance [8] | z-score of subpopulation abundance [9] | z-score of subpopulation abundance [10] | z-score of subpopulation abundance [11] | z-score of subpopulation abundance [12] | z-score of subpopulation abundance [13] | z-score of subpopulation abundance [14] | z-score of subpopulation abundance [15] | z-score of subpopulation abundance [16] | z-score of subpopulation abundance [17] |
| --- | --- | --- | --- | --- | --- | --- | --- | --- | --- | --- | --- | --- | --- | --- | --- | --- | --- |
| CCCN(CCc1cccs1)[C@H]1CCc2c(O)cccc2C1 [Rotigotine] | 12.6 ± 0.31 | 0.61 | 0.93 | 0.33 | -1.74 | -0.04 | -0.93 | 1.22 | 1.47 | -1.03 | -1.79 | 0.46 | -0.16 | -0.19 | -0.69 | -0.27 | -0.54 |
| COC(=O)C1=C(C#N)NC(C)=C(C(=O)OC(C)C)C1c1cccc([N+](=O)[O-])c1 (centres undefined) [Nilvadipine] | 12.6 ± 0.18 | 0.22 | 1.61 | -0.93 | -1.16 | 1.45 | -1.37 | -0.12 | 1.37 | -1.66 | -0.73 | -0.05 | -0.56 | 2.28 | -0.21 | -0.7 | 0.19 |
| CC[C@@H](CO)NCCN[C@@H](CC)CO [Ethambutol 2HCl] | 12.46 ± 0.11 | -0.36 | -0.81 | 0.27 | 1.13 | -1.02 | 1.65 | 0.23 | -0.9 | 0.27 | 1.23 | 0.36 | 0.56 | 0.16 | 0.7 | 1.15 | 0.6 |
| CN(C)CCn1nnnc1SCC1=C(C(=O)O)N2C(=O)[C@@H](NC(=O)Cc3csc(N)n3)[C@H]2SC1 [Cefotiam hydrochloride] | 12.24 ± 0.031 | -1.4 | 1.1 | 1.99 | -0.08 | 1.72 | 1.53 | 1.06 | 1.4 | 0.76 | 1.04 | 1.92 | 1.21 | 0.75 | 0.5 | 1.11 | 0.99 |
| CCCNC(C)C(=O)Nc1ccccc1C (centres undefined) [Prilocaine] | 12.51 ± 0.059 | -0.27 | -0.72 | 1 | -0.13 | – | 0.36 | -0.18 | 0.09 | 0.57 | -0.84 | -0.2 | 0.3 | 0.16 | -0.22 | 0.36 | 0.52 |
| C[C@]12CC[C@@H]3c4ccc(O)cc4CC[C@H]3[C@@H]1CC[C@@H]2O [Estradiol] | 12.7 ± 0.21 | 0.44 | 0.4 | -0.14 | 0.01 | 0.3 | -0.02 | -0.16 | -0.39 | -1.02 | -0.27 | -0.05 | 0.9 | -0.66 | -0.92 | 0.18 | 1.17 |
| Nc1nc2[nH]cc(CCc3ccc(C(=O)N[C@@H](CCC(=O)O)C(=O)O)cc3)c2c(=O)[nH]1 [Pemetrexed] | 14.85 ± 0.13 | 3.89 | -9.06 | 1.61 | -1.55 | 5.02 | 0.04 | -3.17 | -4.62 | 2.15 | -7.46 | 2.81 | 4.74 | 0.42 | -4.52 | -3.17 | -1.01 |
| CCCCCCCCOc1ccccc1C(=O)Nc1ccc(C(=O)OCC[N+](C)(CC)CC)cc1 [Otilonium Bromide] | 12.27 ± 0.099 | -2.44 | -2.04 | -3.08 | 0.58 | 4.58 | 0.74 | -2.38 | 5.47 | 3.65 | -0.66 | 1.68 | 3.81 | 9.05 | 2.02 | 2.14 | 12.2 |
| Cc1cc(NS(=O)(=O)c2ccc(N)cc2)no1 [Sulfamethoxazole] | 12.4 ± 0.24 | -0.28 | 0.51 | 0.5 | -0.2 | -0.46 | 0.02 | 0.08 | 0.18 | -0.16 | 0.65 | 0.5 | 1.04 | -0.58 | -0.13 | -0.02 | -0.41 |
| CCOC(=O)OC(C)OC1=C(C(=O)Nc2ccccn2)N(C)S(=O)(=O)c2ccccc21 (centres undefined) [Ampiroxicam] | 12.3 ± 0.37 | 0.81 | 0 | -0.1 | -0.79 | -0.19 | -0.67 | 0.15 | -0.5 | -0.62 | 0.08 | -0.64 | -0.83 | -0.4 | -0.48 | -0.42 | -0.78 |
| CNCCCN1c2ccccc2CCc2ccccc21 [Desipramine Hydrochloride] | 12.2 ± 0.14 | -0.16 | 1.14 | 0.26 | -0.08 | 0.31 | -0.28 | 0.26 | 0.82 | -0.04 | -0.43 | 0.02 | -0.62 | -0.1 | 0.16 | -0.63 | -0.78 |
| Cc1nc(Nc2ccc(F)cc2)nc(N2CCc3ccccc3C2C)c1C (centres undefined) [Revaprazan Hydrochloride] | 11.4 ± 0.18 | -0.48 | -0.84 | 0.02 | 0.73 | 1 | 0.2 | 0.05 | -0.33 | 0.79 | 1.11 | 0.35 | -0.07 | -0.32 | 0.45 | 0.27 | 0.14 |
| CC(C(=O)O)c1ccc2c(c1)[nH]c1ccc(Cl)cc12 (centres undefined) [Carprofen] | 13.82 ± 0.13 | 3.42 | -2.06 | -0.33 | -3.82 | – | -3.11 | -1.27 | -2.19 | -2.04 | -4.96 | 1.64 | -0.81 | 0.84 | -2.82 | -1.52 | 0.18 |
